In PubChem BioAssay AID720690 (Broad Institute, 2013):
Potency and affinity values are given separately. The source made the active and inactive calls.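 How the source made its calls: active means every repeat run showing a signal drop whose fitted half-maximal concentration is at most twice the top tested concentration; inconclusive means repeat runs disagree, or flat partial drop, or poor fit; inactive means the rest.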

Assay: HEK293T cytotoxicity, dose response, cytotoxicity control for miR-122 modulator project, cell-based, activator set, cherry-pick (AID 720690)
Conditions: HEK293T viability, CellTiter-Glo luminescence, 48 h; series mostly up to 26 µM
For CN1C(=O)c2cc(NC(=O)Cc3ccccc3)ccc2OC[C@H]2O[C@@H](CC(=O)NC3CCC3)CC[C@@H]21, the outcome was “inactive”. For CCN(C[C@@H]1[C@@H](c2ccccc2)[C@@H](CO)N1S(C)(=O)=O)C(=O)C1CC1, the outcome was “inactive”. With Cc1nnc(NC(=O)CSc2nc(C(C)C)nc3sc(C)c(C)c23)s1 the outcome was “inactive”. With COCCNC(=O)C[C@H]1CC[C@@H]2[C@H](COc3ccc(NC(=O)C4CCOCC4)cc3C(=O)N2C)O1 the outcome was “inactive”. For COc1cccc(S(=O)(=O)N(C)C[C@@H]2Oc3cc(C4=CCCC4)ccc3S(=O)(=O)N([C@H](C)CO)C[C@@H]2C)c1, the outcome was “inactive”. For CO[C@H]1CN(C)C(=O)c2cc(NC(=O)C3CC3)ccc2OC[C@H](C)N(CCc2ccccc2)C[C@H]1C, the outcome was “inactive”. For C[C@@H]1CN([C@@H](C)CO)S(=O)(=O)c2ccc(C3=CCCCC3)cc2O[C@@H]1CN(C)C(=O)Cc1ccncc1, the outcome was “inactive”. In the case of CCc1nc2sc(C)c(C)c2c(=O)n1CCO, the outcome is reported as “inactive”. For CN(C)C(=O)c1ccc(NC(=O)c2cc(-n3cnnc3)ccc2Cl)cc1, the outcome was “inactive”. For CN1C(=O)c2cc(NC(=O)Nc3ccccc3F)ccc2OC[C@@H]2O[C@H](CC(=O)O)CC[C@@H]21, the outcome was “inactive”. In the case of COCC(=O)Nc1ccc2c(c1)C(=O)N(C)[C@@H]1CC[C@H](CC(=O)NC3CCCC3)O[C@H]1CO2, the outcome is reported as “inactive”. For Cc1[nH]c(=O)c(C#N)cc1-c1ccccc1, the outcome was “inactive”. In the case of OC[C@H]1[C@@H](c2ccccc2)[C@@H](CNCC2CCC2)N1CC1CC1, the outcome is reported as “inactive”. For C[C@@H]1CCCCO[C@H](CN(C)CC2CCCCC2)[C@H](C)CN([C@H](C)CO)C(=O)c2cc(NC(=O)Nc3ccc4c(c3)OCO4)ccc2O1, the outcome was “inactive”. In the case of COc1ccc(C(O)(CC(C)C)C(CN2CCOCC2)c2ccccc2)cc1 (centres undefined), the outcome is reported as “inactive”. With Cc1cc(C)c2c(c1)/C(=C/C(=O)c1ccc(Br)s1)C(=O)N2 the outcome was “inactive”. With Cc1ccccc1-c1nc(CN2CCCC(C(=O)NCCCN3CCOCC3)C2)c(C)o1 (centres undefined) the outcome was “inactive”. For CCC(=O)Nc1ccc2c(c1)C(=O)N(C)[C@@H]1CC[C@H](CC(=O)Nc3cccc(OC)c3)O[C@@H]1CO2, the outcome was “inactive”. With CC(=O)N(C[C@@H]1N[C@@H](CO)[C@H]1c1ccc(-c2ccccc2)cc1)C(C)C the outcome was “inactive”. In the case of COC(=O)c1nn(-c2ccccc2)c(Sc2ccc(Cl)cc2)c1/C=N/O, the outcome is reported as “inactive”. For O=C(CC(F)(F)F)N1C[C@@H]2[C@H](c3ccccc31)[C@@H](CO)N2C(=O)C1CCCC1, the outcome was “inactive”. With O=C(COC(=O)Cc1ccc(S(=O)(=O)N2CCOCC2)s1)Nc1ccc2c(c1)OCO2 the outcome was “inactive”. In the case of CN1C(=O)c2cc(NC(=O)c3ccc(C(F)(F)F)cc3)ccc2OC[C@H]2O[C@H](CC(=O)O)CC[C@@H]21, the outcome is reported as “inactive”. In the case of CN1C(=O)c2cc(NC(=O)c3cccc(F)c3)ccc2OC[C@@H]2O[C@@H](CC(=O)NC3CCC3)CC[C@H]21, the outcome is reported as “inactive”. In the case of Cc1cc(C(=O)Nc2ccc3c(c2)C(=O)N(C)[C@@H]2CC[C@@H](CC(=O)N[C@H](C)c4ccccc4)O[C@H]2CO3)no1, the outcome is reported as “inactive”. For CNC(=O)C[C@H]1CC[C@@H]2[C@@H](COc3ccc(NC(=O)C(C)C)cc3C(=O)N2C)O1, the outcome was “inactive”. With OC[C@H]1[C@@H](c2ccccc2)[C@H](CNCC2CCC2)N1CC1CC1 the outcome was “inactive”. With CCCNC(=O)N1[C@@H]2CN(C(=O)c3ccccc3)c3ccccc3[C@@H]2[C@@H]1CO the outcome was “inactive”. In the case of CN1C(=O)c2cc(NC(=O)C3CCOCC3)ccc2OC[C@H]2O[C@H](CC(=O)NCc3ccc4c(c3)OCO4)CC[C@@H]21, the outcome is reported as “inactive”. In the case of C/C=C/c1ccc([C@@H]2[C@@H](CNC(=O)c3ccncc3)N(C(=O)CC)[C@H]2CO)cc1, the outcome is reported as “inactive”. With C[C@@H]1CN([C@@H](C)CO)C(=O)c2cccc(NS(C)(=O)=O)c2O[C@H]1CN(C)S(=O)(=O)c1ccc(Cl)cc1 the outcome was “inactive”. With CN1C[C@H]2[C@@H](c3ccccc31)[C@@H](CO)N2C(=O)C1CCOCC1 the outcome was “inactive”. In the case of O=C(Nc1ccccc1F)N1[C@H](CO)[C@@H]2c3ccccc3NC[C@@H]21, the outcome is reported as “inactive”. In the case of O=C(NC[C@H]1N[C@H](CO)[C@@H]1c1ccc(-c2ccccc2F)cc1)c1ccccc1, the outcome is reported as “inactive”. For c1ccc(-n2nnnc2NCCc2c[nH]c3ccccc23)cc1, the outcome was “inactive”. With Cc1ccc(S(=O)(=O)Nc2ccc3c(c2)C(=O)N(C)[C@@H]2CC[C@@H](CC(=O)NCCc4ccncc4)O[C@@H]2CO3)cc1 the outcome was “inactive”. With CN1C(=O)c2cc(NC(=O)c3cccc(F)c3)ccc2OC[C@@H]2O[C@@H](CC(=O)O)CC[C@@H]21 the outcome was “inactive”. With COc1ccc(C#Cc2ccc([C@@H]3[C@@H](CO)N4CCCCN(C(=O)Nc5ccccc5)C[C@H]34)cc2)cc1 the outcome was “inactive”. For CN1[C@@H](CO)[C@@H]2c3ccccc3N(C(=O)Nc3cc(F)ccc3F)C[C@@H]21, the outcome was “inactive”.
